{"source": "PubChem BioAssay AID588354", "about": "(The Scripps Research Institute Molecular Screening Center, 2011)", "note": "The campaign covered roughly 360,000 compounds. About 430 (0.12%) were called active.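 Rule for the calls: active = inhibition above the campaign mean plus 3 SD, with each screening campaign given its own cutoff (cut at about 60% in these data); inactive = the rest.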 The sample as a whole holds a higher share of actives than the screen did."}
{"biological_target": "Nuclear receptor coactivator 1 (Homo sapiens) (UniProt Q15788)", "sequence (Q15788 whole entry, looked up, the tested form may be a part)": "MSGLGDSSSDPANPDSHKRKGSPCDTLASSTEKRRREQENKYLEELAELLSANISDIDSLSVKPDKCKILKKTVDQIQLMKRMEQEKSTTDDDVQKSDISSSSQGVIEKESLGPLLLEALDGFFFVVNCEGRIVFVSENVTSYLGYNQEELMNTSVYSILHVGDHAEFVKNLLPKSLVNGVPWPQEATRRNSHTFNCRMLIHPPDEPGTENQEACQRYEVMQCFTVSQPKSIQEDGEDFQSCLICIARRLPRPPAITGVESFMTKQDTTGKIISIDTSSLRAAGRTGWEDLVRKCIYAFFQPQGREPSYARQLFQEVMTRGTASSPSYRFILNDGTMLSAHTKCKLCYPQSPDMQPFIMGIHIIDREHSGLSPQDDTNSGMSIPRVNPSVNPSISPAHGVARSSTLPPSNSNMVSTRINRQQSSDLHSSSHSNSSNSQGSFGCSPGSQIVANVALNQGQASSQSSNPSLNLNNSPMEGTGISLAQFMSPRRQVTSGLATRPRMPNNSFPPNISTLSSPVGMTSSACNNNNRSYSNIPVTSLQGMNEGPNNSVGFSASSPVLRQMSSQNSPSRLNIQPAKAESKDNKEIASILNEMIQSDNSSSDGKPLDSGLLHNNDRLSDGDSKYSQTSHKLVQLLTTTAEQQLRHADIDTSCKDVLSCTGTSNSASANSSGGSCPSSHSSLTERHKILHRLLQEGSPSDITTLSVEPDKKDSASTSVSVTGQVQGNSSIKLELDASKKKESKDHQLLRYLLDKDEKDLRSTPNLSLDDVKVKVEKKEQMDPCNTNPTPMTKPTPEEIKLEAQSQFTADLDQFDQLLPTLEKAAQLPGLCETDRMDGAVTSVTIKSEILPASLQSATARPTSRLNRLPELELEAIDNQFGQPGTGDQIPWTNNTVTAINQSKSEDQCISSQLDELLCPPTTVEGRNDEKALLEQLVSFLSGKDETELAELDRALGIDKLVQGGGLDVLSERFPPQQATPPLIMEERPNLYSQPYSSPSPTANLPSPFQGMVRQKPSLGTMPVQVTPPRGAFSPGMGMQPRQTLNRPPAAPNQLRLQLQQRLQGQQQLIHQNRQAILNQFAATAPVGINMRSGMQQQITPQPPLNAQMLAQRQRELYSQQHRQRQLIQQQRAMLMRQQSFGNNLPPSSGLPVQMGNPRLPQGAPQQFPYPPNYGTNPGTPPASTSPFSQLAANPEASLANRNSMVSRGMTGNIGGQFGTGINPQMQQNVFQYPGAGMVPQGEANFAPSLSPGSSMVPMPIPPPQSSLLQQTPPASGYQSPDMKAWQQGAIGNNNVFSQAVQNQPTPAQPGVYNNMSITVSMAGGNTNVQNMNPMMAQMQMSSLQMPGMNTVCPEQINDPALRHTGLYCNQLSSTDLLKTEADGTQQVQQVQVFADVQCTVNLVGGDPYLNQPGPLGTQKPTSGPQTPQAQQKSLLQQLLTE", "experiment": "SRC1 coactivator transcriptional activity inhibitors, primary screen, cell-based, luminescence (AID 588354);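 note: 0% = DMSO treated cells and 100% = gossypol at 36 µM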", "settings": "HEK293 GAL4-SRC1 luciferase reporter, at 3.6 µM, hits give high values"}
{"smiles": "O=C(c1ccc(F)c(S(=O)(=O)N2CCOCC2)c1)N(CCc1ccccc1)Cc1ccccc1", "inhibition": "-1.71% (inactive)"}
{"smiles": "CCc1ccnc(NS(=O)(=O)c2ccc3c(c2)OCCO3)c1", "inhibition": "-6.15% (inactive)"}
{"smiles": "C[C@H]1CN([C@@H](C)CO)C(=O)c2cc(-c3cccc(F)c3)cnc2O[C@@H]1CN(C)S(C)(=O)=O", "inhibition": "4.48% (inactive)"}
{"smiles": "O=C(Nc1cc(-c2nc3ncccc3o2)ccc1Cl)c1ccco1", "inhibition": "-8.08% (inactive)"}
{"smiles": "COCCN(Cc1nc(-c2ccc(C(F)(F)F)cc2)no1)C(C)C", "inhibition": "-8.16% (inactive)"}
{"smiles": "COc1ccc(-c2c(C#N)cnc(C)c2C)c(O)c1OC", "inhibition": "-0.11% (inactive)"}
{"smiles": "CCOc1ccc(-n2cnnn2)cc1S(=O)(=O)N1CCC(C)CC1C", "note": "(stereo not drawn)", "inhibition": "4.05% (inactive)"}
{"smiles": "Brc1ccc2ncnc(NCc3cccnc3)c2c1", "inhibition": "66.1% (active)"}
{"smiles": "Clc1ccc2nc(CSc3ccccc3)cn2c1", "inhibition": "-91.3% (inactive)"}
{"smiles": "CS(=O)(=O)Nc1ccccc1C(=O)OCC(=O)NC1CC1", "inhibition": "-13.3% (inactive)"}
{"smiles": "Cc1ccc(CSCC2Nc3ccc(C(=O)N4CCN(c5ccc(F)cc5)CC4)cc3NC2=O)cc1", "note": "(stereo not drawn)", "inhibition": "2.74% (inactive)"}
{"smiles": "CCN(c1ccccc1)S(=O)(=O)c1ccc(OCC(=O)N2CCCC2)cc1", "inhibition": "-2.15% (inactive)"}
{"smiles": "CC(C)CN(C(=O)CSc1nncn1C)C1CCS(=O)(=O)C1", "note": "(stereo not drawn)", "inhibition": "14% (inactive)"}
{"smiles": "CC12C(=O)N(n3cnnc3)C(=O)C1C1C=CC2C1", "note": "(stereo not drawn)", "inhibition": "-10.2% (inactive)"}
{"smiles": "CC1CCCCC12NC(=O)N(CC(=O)N1CCN(c3ccccc3)CC1)C2=O", "note": "(stereo not drawn)", "inhibition": "1.99% (inactive)"}
{"smiles": "O=C(CC1Nc2ccccc2NC1=O)Nc1ccccc1", "note": "(stereo not drawn)", "inhibition": "-51.2% (inactive)"}
{"smiles": "O=C(Nc1cc(S(=O)(=O)N2CCOCC2)ccc1N1CCOCC1)c1c(F)cccc1Cl", "inhibition": "4.42% (inactive)"}
{"smiles": "COCCn1c(N)c(NCc2ccccc2)c(=O)[nH]c1=O", "inhibition": "-11.5% (inactive)"}
{"smiles": "CCc1ccc(CN(C)C(=O)C2CCC(=O)N(Cc3cccc(OC)c3)C2)nc1", "note": "(stereo not drawn)", "inhibition": "5.84% (inactive)"}
{"smiles": "CCCCNS(=O)(=O)c1ccc2nc(SCC(=O)Nc3cc(C)cc(C)c3)[nH]c2c1", "inhibition": "12% (inactive)"}
{"smiles": "CCOC(=O)NC(=O)CSc1nnc(SCCC(=O)O)s1", "inhibition": "-8.78% (inactive)"}
{"smiles": "CC(C)CCNC(=O)CCNS(=O)(=O)c1ccc(Cl)cc1", "inhibition": "-13% (inactive)"}
{"smiles": "CCOc1ccc(S(=O)(=O)N2CCN(C(=O)c3oc4ccccc4c3C)CC2)cc1", "inhibition": "-3.94% (inactive)"}
{"smiles": "COc1cccc(/C=C(/CC(=O)Nc2ccc(N3CCOCC3)cc2)c2nc3ccccc3s2)c1", "inhibition": "-38.5% (inactive)"}
{"smiles": "CC(=O)NC1(c2ccc(F)cc2)CCN(C(=O)c2c(F)cccc2F)CC1", "inhibition": "-14.7% (inactive)"}
{"smiles": "COC(=O)Cc1[nH]n(-c2nc3ccccc3s2)c(=O)c1C(C)=Nc1ccc(OC)cc1", "inhibition": "81.3% (active)"}
{"smiles": "CSc1ncccc1C(=O)Nc1cccc(S(=O)(=O)N2CCOCC2)c1", "inhibition": "-16.1% (inactive)"}
{"smiles": "CCn1nc(NC(=O)c2ccco2)c2cc3ccc(C)cc3nc21", "inhibition": "5.64% (inactive)"}
{"smiles": "CCOc1ccccc1NS(=O)(=O)c1c[nH]c(C(=O)OC)c1", "inhibition": "-15% (inactive)"}
{"smiles": "CN(C)c1ccc(CSc2ccccc2)cc1", "inhibition": "-41.4% (inactive)"}
{"smiles": "O=C(CCc1ccc(S(=O)(=O)N2CCOCC2)cc1)Nc1ccc2ccccc2c1", "inhibition": "-5.83% (inactive)"}
{"smiles": "COc1cc(CN2CCNC(=O)C2CC(=O)NCCc2ncccc2C)cc(OC)c1", "note": "(stereo not drawn)", "inhibition": "14.8% (inactive)"}
{"smiles": "O=C(COC(=O)C1CCN(S(=O)(=O)c2ccc3c(c2)OCCO3)CC1)Nc1ccccc1OC(F)F", "inhibition": "6.03% (inactive)"}
{"smiles": "CCN(CC)CCCNC(=O)c1c(O)c2cc(F)cc3c2n(c1=O)C(C)CC3", "note": "(stereo not drawn)", "inhibition": "-12.1% (inactive)"}
{"smiles": "CCN(CC)C(=O)C1=C(C)N(Cc2ccccc2)C(=O)C(CC(=O)NC(c2ccccc2)c2ccccc2)C1", "note": "(stereo not drawn)", "inhibition": "-24.8% (inactive)"}
{"smiles": "COc1ccc(OC)c(Nc2nc3ccccc3n3cnnc23)c1", "inhibition": "1.7% (inactive)"}
{"smiles": "CN(Cc1cccs1)C(=O)CN1C(=O)c2ccccc2S1(=O)=O", "inhibition": "-19.1% (inactive)"}
{"smiles": "CCOc1ccc(S(=O)(=O)N2CCC(C(=O)NCC(=O)Nc3cccc(Cl)c3C)CC2)cc1", "inhibition": "-15% (inactive)"}
{"smiles": "Cc1ccc(S(=O)(=O)N2CCN=C2SCc2c(F)cccc2Cl)cc1", "inhibition": "-14.6% (inactive)"}
{"smiles": "CCOC(=O)CC1COCCN1C(=O)c1cc(COc2ccc(F)c(F)c2)on1", "note": "(stereo not drawn)", "inhibition": "-5.67% (inactive)"}
{"smiles": "CCN(CC)C(=O)[C@H]1C[C@H](CC(=O)NCC23CC4CC(CC(C4)C2)C3)C(=O)N2CCc3c([nH]c4cc(CCC(=O)N(C)C)ccc34)[C@]12C", "inhibition": "4.03% (inactive)"}
{"smiles": "CC(Oc1ccc(Cl)cc1Cl)C(=O)/C=C/N(C)C", "note": "(stereo not drawn)", "inhibition": "-17.4% (inactive)"}
{"smiles": "COc1ccc(OC)c(S(=O)(=O)Nc2cccc(-c3ccc4nncn4n3)c2)c1", "inhibition": "-20.7% (inactive)"}
{"smiles": "CCCNC(=O)C1(C)CCN(C(=O)c2ccccc2OC(F)(F)F)C1", "note": "(stereo not drawn)", "inhibition": "-5.22% (inactive)"}
{"smiles": "C=CCn1c(SCc2cc(C(=O)OC)c(C)o2)nnc1-c1ccncc1", "inhibition": "-8.14% (inactive)"}
{"smiles": "Cc1cc2c(cc1C)N(Cc1ccccc1)C1=NCCCN12", "inhibition": "21.9% (inactive)"}
{"smiles": "CCOC(=O)c1ccccc1N1C(=O)C2Sc3[nH]c(=O)sc3C(/C=C/c3ccccc3)C2C1=O", "note": "(stereo not drawn)", "inhibition": "-1.18% (inactive)"}
{"smiles": "O=C(NNS(=O)(=O)Cc1ccccc1)c1ccc([N+](=O)[O-])cc1", "inhibition": "-4.79% (inactive)"}
{"smiles": "CN(C)S(=O)(=O)c1ccc(Oc2ccc(S(=O)(=O)N(C)C)cc2)cc1", "inhibition": "21.5% (inactive)"}
{"smiles": "CCCCN(C(=O)CCNC(=O)NC12CC3CC(CC(C3)C1)C2)c1c(N)n(CCCC)c(=O)[nH]c1=O", "inhibition": "4.35% (inactive)"}
{"smiles": "N#CCCN(C(=O)Nc1ccc(Cl)c(Cl)c1)C1CCCCC1", "inhibition": "4.76% (inactive)"}
{"smiles": "Nc1cc2c(cc1Br)-c1ccc(F)cc1C2=O", "inhibition": "-13.1% (inactive)"}
{"smiles": "Cn1cc(/C=C/C(=O)N2CCCC(C(=O)c3ccc(C(F)(F)F)cc3)C2)cn1", "note": "(stereo not drawn)", "inhibition": "8.39% (inactive)"}
